According to PubChem BioAssay AID2235 (The Scripps Research Institute Molecular Screening Center, 2010):
Out of some 320,000 compounds screened, about 2,800 (0.88%) were called active.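 Rule for the calls: active = inhibition above the mean inhibition of all tested compounds plus 3 SD, computed separately for each screening campaign (cut at about 15% in these data); inactive = the rest.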 Many of the other results were omitted from the sample, so actives are more common in it than they were.

biological target: Serine/threonine-protein phosphatase PP1-alpha catalytic subunit (Homo sapiens) (UniProt P62136); experiment: PP1-alpha phosphatase inhibitors, primary screen, counter-screen for PP5 inhibitor project, biochemical, fluorescence, OMFP substrate, single point (AID 2235); details: purified PP1alpha, at 6.7 µM, active compounds read high
Sequence (P62136 whole entry, looked up): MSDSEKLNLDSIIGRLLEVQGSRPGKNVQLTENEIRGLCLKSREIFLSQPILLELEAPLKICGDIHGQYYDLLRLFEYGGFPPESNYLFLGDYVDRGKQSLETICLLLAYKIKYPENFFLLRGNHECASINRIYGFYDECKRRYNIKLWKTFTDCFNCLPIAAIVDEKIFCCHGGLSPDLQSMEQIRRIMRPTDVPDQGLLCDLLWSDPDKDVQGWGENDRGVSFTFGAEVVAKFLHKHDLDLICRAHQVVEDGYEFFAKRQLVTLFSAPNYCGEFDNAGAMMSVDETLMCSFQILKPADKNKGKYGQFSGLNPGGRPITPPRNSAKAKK

Row | SMILES | inhibition
1 | COc1ccc(N(CC(=O)N/N=C/c2cccc3c2OCCO3)S(=O)(=O)c2ccc(NC(C)=O)cc2)cc1 | 4.91% (inactive)
2 | O=C(Nc1ccc(S(=O)(=O)NCC2CCCO2)cc1)c1ccc(F)cc1 (stereo not drawn) | 1.04% (inactive)
3 | O=S(=O)(c1ccc(F)cc1)N1CCN(C(=S)NCc2ccco2)CC1 | -1.26% (inactive)
4 | Cc1ccc2c(Cl)c(C(=O)Nc3nn[nH]n3)sc2c1 | 10.3% (inactive)
5 | O=S(=O)(NN=C1CCCCCCC1)c1ccc(Br)cc1 | -0.57% (inactive)
6 | Cc1ccc(CNC(=O)CCN2C(=O)[C@@H]3Cc4ccccc4CN3C2=O)cc1 | 3.38% (inactive)
7 | CN1C(=O)/C(=C/c2ccc(C(=O)NC3CCCC3)cc2)Oc2ccccc21 | 1.1% (inactive)
8 | O=C(Nc1cccc(F)c1)c1cc(-c2ccco2)nc2ccccc12 | 17% (active)
9 | Cc1ccc(CSCC2Nc3ccc(C(=O)N4CCN(c5ccc(F)cc5)CC4)cc3NC2=O)cc1 (stereo not drawn) | 17.7% (active)
10 | Cc1cccc2cc(CN(Cc3ccc4c(c3)OCO4)Cc3nnnn3C3CCCC3)c(=O)[nH]c12 | -2.51% (inactive)
11 | CN(C)c1nc(Nc2ccc(Cl)c(Cl)c2)nc(N(C)C)n1 | 0.07% (inactive)
12 | COc1cccc(NC(=O)Cn2c3ccccc3c3nc4n(c(=O)c32)CCS4)c1 | -2.19% (inactive)
13 | CCCn1nnnc1NCc1ccc(CC)cc1 | 0.05% (inactive)
14 | Cc1ccc(-c2cc(C(=O)Nc3nn[nH]n3)c3ccccc3n2)c(C)c1 | 21.8% (active)
15 | Cc1c(-c2nn(C)c(=O)c3ccccc23)oc2ccc(F)cc2c1=O | 3.07% (inactive)
16 | Cc1cc(C)cc(NC(=O)Cn2cnc3c(nnn3Cc3ccc(F)cc3)c2=O)c1 | 8.94% (inactive)
17 | Cc1ccc(S(=O)(=O)CCC(=O)OCc2ccccc2)cc1 | -6.27% (inactive)
18 | CCN(CC)c1ccc(NC(=O)CN2C(=O)NC3(CCc4ccccc43)C2=O)cc1 (stereo not drawn) | 3.2% (inactive)
19 | O=C1N=C(N2CCCC2)S/C1=C\c1cccc(Br)c1 | -0.89% (inactive)
20 | CN1CCN(CCCNC(=O)c2ccc(/C=C3\Oc4ccccc4N(Cc4ccc(Cl)cc4)C3=O)cc2)CC1 | 25.6% (active)
21 | CN=C(c1ccccc1)c1c(C)cccc1C | 2.55% (inactive)
22 | CC(C)c1nnc(NC(=O)CCC(=O)N2CCN(c3cccc(Cl)c3)CC2)s1 | -3.62% (inactive)
23 | CCC(=O)NC(=Nc1nc2ccccc2s1)NC(=O)CC | -4.21% (inactive)
24 | O=C(Nn1c(SCc2ccc([N+](=O)[O-])cc2)nc2ccccc2c1=O)c1ccc(F)cc1 | 15.9% (active)

Row | SMILES | inhibition
25 | C#CCCCc1nc2ccccc2c(=O)n1N | -2.85% (inactive)
26 | O=C(Nc1ccc2ccccc2c1)Nc1ccc2snnc2c1 | 13.3% (inactive)
27 | C=CCn1c(N)cc(=O)nc1SCC(=O)Nc1cccc2ccccc12 | 2.61% (inactive)
28 | O/N=C(\c1ccc2c(c1)OCCO2)C1CCCCC1 | 0.46% (inactive)
29 | CCOc1ccccc1N1CN(Cc2ccccc2)CNC1=S | -3.54% (inactive)
30 | CCCCn1c(SCc2ncc(-c3ccccc3)o2)nc2cc(S(N)(=O)=O)ccc21 | 17.9% (active)
31 | COc1ccc(/C=C2\SC(=O)N(CCC(=O)NC3CCS(=O)(=O)C3)C2=O)cc1 (stereo not drawn) | -1.73% (inactive)
32 | Cc1ccc(N=C2NC(=O)/C(=C/C=C/c3ccco3)S2)cc1C | 16.1% (active)
33 | O=C(Nc1ccc(F)cc1)N1CCCC(c2nc3c(nnn3Cc3ccccc3Cl)c(=O)[nH]2)C1 (stereo not drawn) | 4.93% (inactive)
34 | CC(=O)Nc1cccc(C(=O)OCC(=O)Nc2nnc(-c3ccccc3)o2)c1 | 0.85% (inactive)
35 | Cc1ccc([C@@H]2CC=C(C(=O)O)[C@H](c3cccc(Cl)c3)N2S(=O)(=O)c2ccc(C)cc2)cc1 | 5.69% (inactive)
36 | Cc1ccc(NC(=O)CSc2nnc(COc3ccccc3C)o2)cc1 | -4.67% (inactive)
37 | Cc1cc(NC(=O)CSCc2nc(-c3cccc(Cl)c3)oc2C)no1 | 0.91% (inactive)
38 | Cc1nc2ccccc2c(=O)n1NC(=O)c1ccc(Cl)c([N+](=O)[O-])c1 | 2.24% (inactive)
39 | CN(C(=O)COC(=O)c1cc(-c2ccco2)nc2ccccc12)C1CCS(=O)(=O)C1 (stereo not drawn) | 41.1% (active)
40 | CSc1ccc(/C=N\NC(=O)COc2ccc(Cl)cc2Br)cc1 | 45.6% (active)
41 | C=CCOc1cccc(C2C(C(=O)c3ccc(C)o3)=C(O)C(=O)N2CCCn2ccnc2)c1 (stereo not drawn) | 17.4% (active)
42 | Cc1ccc(C(=O)NNC(=O)c2cc3cc4ccccc4nc3s2)cc1 | 15.8% (active)
43 | Cc1ccc(-n2nc3ccc(NC(=O)/C=C/c4ccco4)cc3n2)cc1C | 19.2% (active)
44 | CC1CCCCN1S(=O)(=O)c1ccc(S(=O)(=O)N(CC(=O)Nc2ccccc2)Cc2cccs2)cc1 (stereo not drawn) | 3.05% (inactive)
45 | O=C(NCc1ccc2c(c1)OCO2)c1cc(F)c(F)cc1Cl | 2.6% (inactive)
46 | COCC(C)NC(=O)COc1nncc2ccccc12 (stereo not drawn) | -1.71% (inactive)
47 | COc1cc2nc(Cl)nc(NCCO)c2cc1OC | -3.14% (inactive)
48 | CC1(C)C2CC=C(/C=N/NC(=O)c3ccc(Cl)cc3)C1C2 (stereo not drawn) | 0.59% (inactive)

Row | SMILES | inhibition
49 | N#CC1=C(N)Oc2c(ccc3cccnc23)C1c1ccncc1 (stereo not drawn) | -1.75% (inactive)
50 | Cc1cc(NC(=O)OC(C)C)ccc1-c1ccc(NC(=O)OC(C)C)cc1C | -5.37% (inactive)
51 | C=CCSc1nnc(N2C(=O)C(O)=C(C(=O)c3ccco3)C2c2ccc(F)cc2)s1 (stereo not drawn) | 10.6% (inactive)
52 | CC1=C(C(N)=O)C(c2ccc(Br)cc2)n2ncnc2N1 (stereo not drawn) | 1.51% (inactive)
53 | COc1ccc(C(C(=O)NC2CCCCC2)N(C(=O)Cc2c[nH]c3ccccc23)c2ccccc2)cc1OC (stereo not drawn) | 2.63% (inactive)
54 | Cc1sc(NC(=O)C2C3CCC(O3)C2C(=O)O)c(C(=O)OC(C)C)c1-c1ccc(Cl)cc1 (stereo not drawn) | 10.9% (inactive)
55 | CCc1sc(C(=O)N2CCN(CC(=O)Nc3cccc(F)c3)CC2)cc1C | -1.08% (inactive)
56 | Cc1cccc(Nc2nnc(SCC(=O)c3c(N)n(C4CC4)c(=O)[nH]c3=O)s2)c1C | -0.71% (inactive)
57 | COCC(=O)Nc1c(I)c(C(=O)NCC(O)CO)c(I)c(C(=O)N(C)CC(O)CO)c1I (stereo not drawn) | -5.4% (inactive)
58 | CN(C(=O)COC(=O)c1nc(Cl)ccc1Cl)C1CCS(=O)(=O)C1 (stereo not drawn) | -2.63% (inactive)
59 | COc1ccc2nc(Nc3nc(-c4ccncc4)cs3)sc2c1 | 15.7% (active)
60 | Cc1ccc2cc(CCNC(=O)c3ccc4c(c3)OCO4)c(=O)[nH]c2c1 | 0.9% (inactive)
61 | O=C(CN1CCc2ccccc21)NC(c1ccccc1)c1ccccc1 | 17.5% (active)
62 | CSc1ccc(/C=N/NC(=O)c2cccc(Cl)c2)cc1 | -0.88% (inactive)
63 | Cc1ccc(CSc2nc(-c3ccccc3)c(C#N)c(=O)[nH]2)cc1 | 14.2% (inactive)
64 | COc1ccc(CCN2C(=O)c3[nH]nc(-c4ccccc4O)c3C2c2ccc(C)cc2)cc1OC (stereo not drawn) | 6.53% (inactive)
65 | CCc1ccc(NC(=O)CSc2nnc(-c3cnccn3)n2Cc2ccco2)cc1 | 2.61% (inactive)
66 | CC(C)n1ncc2c(C(=O)NCc3ccccc3CN(C)C)cc(C3CC3)nc21 | 3.23% (inactive)
67 | O=C(COC(=O)c1ccccc1SCC(=O)N1CCCC1)Nc1ccccc1OC(F)F | -0.81% (inactive)
68 | COc1cc(S(=O)(=O)Nc2ncn[nH]2)ccc1Cl | -0.04% (inactive)
69 | Cc1cc(C)cc(NC(=O)NCc2ccccn2)c1 | -2.05% (inactive)
70 | CCCCn1c(N)c(N(CC(C)C)C(=O)c2cccc(S(=O)(=O)N3CC(C)OC(C)C3)c2)c(=O)[nH]c1=O (stereo not drawn) | -0.35% (inactive)
71 | Cc1ccc(C)c(NC(=O)CSc2nc3c(oc4ccccc43)c(=O)n2-c2ccccc2)c1 | 10.1% (inactive)
72 | O=C(/C=C/c1ccco1)Nc1ccc(Oc2ccccc2)cc1 | 3.61% (inactive)

Row | SMILES | inhibition
73 | O=C(CCC1CCCC1)N=C1SC2CS(=O)(=O)CC2N1Cc1ccccc1 (stereo not drawn) | 5.06% (inactive)
74 | Cc1ccc2cc(CCNC(=O)c3c(-c4ccccc4Cl)noc3C)c(=O)[nH]c2c1 | 57.5% (active)
75 | Cc1cc(C)n(C(=O)c2ccc(S(=O)(=O)N3CCCC3)cc2)n1 | 2.03% (inactive)
76 | C=CCOc1cccc(C2C(C(=O)c3ccc(C)o3)=C(O)C(=O)N2c2nnc(C)s2)c1 (stereo not drawn) | 2.22% (inactive)
77 | O=C(c1ccc(Cl)c(S(=O)(=O)N2CCCCCC2)c1)N1CCN(c2ccc(O)cc2)CC1 | 5.02% (inactive)
78 | COCCN(CCOC)S(=O)(=O)c1ccc(/C(O)=C(\C#N)c2nc3ccccc3[nH]2)cc1 | -3.73% (inactive)
79 | CC1CCCN(S(=O)(=O)c2ccc(C(=O)Nc3nnc(-c4ccncc4)o3)cc2)C1 (stereo not drawn) | 7.97% (inactive)
80 | COc1ccc(-c2ocnc2C(=O)Nc2ccc3c(c2)CCC3)cc1 | -2.76% (inactive)
81 | CCOC(=O)c1nn(-c2cccc(C)c2)cc1C(=O)c1ccccc1 | 1.33% (inactive)
82 | O=C(NNC(=O)C(O)c1ccccc1)NC1CCCCC1 (stereo not drawn) | -1.2% (inactive)
83 | CC(=O)Nc1ccc(S(=O)(=O)NC(C)C(=O)OCC(=O)NC2CCCC2)cc1 (stereo not drawn) | -2.23% (inactive)
84 | CCN(CC)Cc1c(C(=O)N/N=C/c2cccc(OCc3ccc(F)cc3)c2)nnn1-c1nonc1N | -5.41% (inactive)
85 | CCOc1cccc(-c2nn3c(-c4ccccn4)nnc3s2)c1 | 16.3% (active)
86 | O=C(c1ccc(Cl)nc1)N1CCN(S(=O)(=O)c2ccc3c(c2)OCCO3)CC1 | 1.34% (inactive)
87 | O=C(/C=C/c1ccc(F)cc1)NC(=S)NNC(=O)c1cccnc1 | 24.8% (active)
88 | O=C(NCC(c1ccco1)N1CCc2ccccc2C1)c1ccccc1Cl (stereo not drawn) | -5.84% (inactive)
89 | CC(C)(C)c1ccccc1NC(=O)CN1C(=O)NC2(CCCC2)C1=O | -2.93% (inactive)
90 | O=C(NCc1ccc2c(c1)OCO2)C12CC3CC(CC(C3)C1)C2 | -3.56% (inactive)
91 | COc1ccc(N2C(=O)C(CC(=O)Nc3ccccc3)N(Cc3ccc(OC)c(OC)c3)C2=O)cc1 (stereo not drawn) | -2.83% (inactive)
92 | Cc1ccc(-c2cc(C(=O)N/N=C/C=C/c3ccco3)c3ccccc3n2)cc1C | 20% (active)
93 | COc1ccc(NC(=O)C2C3CCC(O3)C2C(=O)O)cc1OC (stereo not drawn) | 71.5% (active)
